aDG glyco act – increases alpha dystroglycan glycosylation; 0.22% of 360,000 active; activation, % at 10 µM; Pro5-aDG cells, alpha-DG glycosylation AlphaScreen (IIH6); 0% Pro5, 100% B10-LARGE cell signal;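 active = activation of at least 8% versus controls, or a plate z-score of at least 8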;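 note: Pro5 are CHO cells carrying HIG-tagged alpha-DG that lacks glycosylation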
TROY NFkB inh – TROY signaling inhibition. Q293 LMP1-TROYcd NF-kB luciferase reporter, 4 h. inhibition, % at 10 µM. 0.98% of 360,000 active. AID 1347056;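 active = compounds whose plate-normalised and pattern-corrected inhibition of the luciferase reporter signal at the single screening dose is 50% or more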
HSP90 inh – HSP90 refolding inhibition in rabbit reticulocyte lysate | 0.91% of 290,000 active | luciferase refolding luminescence, 3 h | inhibition, % at 5.6 µM | AID 1789;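 active = inhibition above the screen-wide mean plus 3 SD, computed separately per campaign, cut at about 16% in these data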;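 note: 0% = DMSO wells and 100% = 60 µM geldanamycin wells; inhibitors lower the luminescence because luciferase stays unfolded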
EBV LMP1 NFkB – Epstein-Barr LMP1 NF-kappaB reporter inhibition. LMP1-induced NF-kappaB luciferase reporter cells, luminescence. inhibition, % at 12.5 µM. 0.69% of 350,000 active. AID 504558; in the data active = inhibition above about 41%; inconclusive = no clear call, values can overlap the other calls;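 note: 0% = neutral control wells and 100% = reference inhibitor control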
LGR2 antag – Drosophila LGR2 receptor signaling inhibition. HEK293 LGR2, CRE-luciferase, bursicon-stimulated, 4 h. inhibition, % at 9.99 µM. 0.35% of 380,000 active;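 active = drop in luminescence signal, shown as inhibition above about 50% in the replicate tests, limit read from the data, passing the limit was not always enough; inconclusive = probably only some replicates passing the limit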;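 note: agonist challenge used bursicon conditioned medium at about half maximal strength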
TWEAK Fn14 block – TWEAK-Fn14 signaling inhibition; TWEAK-stimulated Fn14 reporter cells, luciferase luminescence, 8 h; inhibition, % at 10 µM; 2% of 360,000 active; AID 1159606; in the data active = inhibition above about 50%
Numbers without * were called inactive. This is a sample that favours compounds with a hit; in the whole collection about 2.6% have one here.

What do the screens show for `O=C(C[C@H]1C=C[C@@H](NC(=O)Nc2ccc(C(F)(F)F)cc2)[C@H](CO)O1)NCc1ccccn1`?
LGR2 antag: -2.2

What do the screens show for `Cc1nc(Nc2ccc3c(c2)OCCO3)c2oc3ccccc3c2n1`?
aDG glyco act: -0.1; TROY NFkB inh: -6.7; HSP90 inh: -0.7; EBV LMP1 NFkB: 2.8; TWEAK Fn14 block: -3.9

Results for COCC(=O)N(C)c1nnc(-c2ccccn2)s1 ?
aDG glyco act: -0.2; TROY NFkB inh: -36.3; HSP90 inh: 0.9; EBV LMP1 NFkB: 50.4*; TWEAK Fn14 block: 0.4

How did O=C(NC1CC1)c1cc(-c2ccc(Br)cc2)nc2ccccc12 do in these assays?
aDG glyco act: -0.1; TROY NFkB inh: -13.1; EBV LMP1 NFkB: 42.4*; LGR2 antag: -14.8; TWEAK Fn14 block: -14.4

What do the screens show for `O=C(C=C1SCCS1)/C=C/c1ccco1`?
aDG glyco act: 0.0; TROY NFkB inh: -17.6; HSP90 inh: 4.0; EBV LMP1 NFkB: 85.8*; TWEAK Fn14 block: -7.5

Results for CC(=O)N(C)c1ccc(N=Nc2ccc3ncccc3c2)cc1 ?
aDG glyco act: 0.2; TROY NFkB inh: 12.7; EBV LMP1 NFkB: 3.3; LGR2 antag: 66.4*; TWEAK Fn14 block: 61.6*

Results for COc1ccc(C(CNC(=O)Nc2ccccc2)N2CCN(C)CC2)cc1 (stereo not drawn) ?
aDG glyco act: -0.4; TROY NFkB inh: -7.2; HSP90 inh: -1.2; EBV LMP1 NFkB: 51.5*; LGR2 antag: -0.9; TWEAK Fn14 block: -9.3

How did CN(C)CCCNC1=CC(=O)OC12CCCCC2 do in these assays?
aDG glyco act: -0.2; HSP90 inh: 1.2; EBV LMP1 NFkB: 1.3; TWEAK Fn14 block: 90.4*

What do the screens show for `Cn1c(=O)n(C)c2cc([N+](=O)[O-])c(N3CCN(S(=O)(=O)c4ccc(C(C)(C)C)cc4)CC3)cc21`?
aDG glyco act: 3.1; TROY NFkB inh: 35.6; HSP90 inh: -1.9; EBV LMP1 NFkB: 0.4; TWEAK Fn14 block: 54.1*

What do the screens show for `Cc1ccc(NC(=O)c2nc(S(=O)(=O)Cc3ccccc3C)ncc2Cl)cc1C`?
aDG glyco act: -0.6; TROY NFkB inh: 85.6*; HSP90 inh: 3.3; EBV LMP1 NFkB: 28.0; LGR2 antag: 2.7; TWEAK Fn14 block: 82.8*

How did CCOC(=O)c1ccccc1N/C=C/C(=O)c1cccs1 do in these assays?
aDG glyco act: -0.2; TROY NFkB inh: 33.9; HSP90 inh: 1.9; EBV LMP1 NFkB: -10.3; LGR2 antag: -46.4; TWEAK Fn14 block: 0.5

How did CC1(C)CNc2cc(N)ccc2S1 do in these assays?
aDG glyco act: 0.1; TROY NFkB inh: 51.4*; HSP90 inh: 8.3; EBV LMP1 NFkB: -9.4; LGR2 antag: -14.8; TWEAK Fn14 block: 50.8*

Results for O=C(Nc1nnc([C@H]2C[C@H](O)[C@@H](CO)O2)s1)c1cccc(C(F)(F)F)c1 ?
aDG glyco act: -0.4; TROY NFkB inh: -1.2; TWEAK Fn14 block: 5.3

What do the screens show for `CC1C(=O)C(C)C(c2cc(Br)ccc2O)NC1c1cc(Br)ccc1O` (stereo not drawn)?
aDG glyco act: -0.1; TROY NFkB inh: 63.4*; EBV LMP1 NFkB: 5.3; LGR2 antag: 3.9; TWEAK Fn14 block: 9.2

What do the screens show for `CCCCN(C=O)c1c(CC)nc2c(OCCOc3ccc(F)cc3)cccn12`?
aDG glyco act: 0.0; TROY NFkB inh: -0.1; LGR2 antag: 21.5; TWEAK Fn14 block: 63.4*

How did COc1ccc(-c2csc(N3C(=O)CNC3=S)n2)cc1 do in these assays?
aDG glyco act: -0.2; TROY NFkB inh: 21.0; HSP90 inh: -0.5; EBV LMP1 NFkB: -3.9; LGR2 antag: 10.0; TWEAK Fn14 block: 60.6*

Results for CCN(CC)c1ccc2cc(C(C)=O)c(=O)oc2c1 ?
aDG glyco act: 0.1; TROY NFkB inh: -24.8; HSP90 inh: -0.1; EBV LMP1 NFkB: -8.6; LGR2 antag: -27.1; TWEAK Fn14 block: -21.4

Results for CO[C@H](CN(C)S(=O)(=O)c1cn(C)cn1)[C@H](C)CN(C(=O)Nc1ccc(C(F)(F)F)cc1)[C@H](C)CO ?
LGR2 antag: 8.7

How did CCCNC(=O)C[C@H]1C[C@@H]2c3cc(N(C)C)ccc3O[C@@H]2[C@@H](CO)O1 do in these assays?
LGR2 antag: -1.9

What do the screens show for `CCCN1[C@H](C(=O)OC)[C@@H](CO)[C@@H]2Cn3c(ccc(-c4ccccc4OC)c3=O)[C@@H]21`?
LGR2 antag: -3.2

What do the screens show for `O=C1NC[C@H](CCCCN2C[C@H](Cc3ccccc3)N(CCC3CCCCC3)C(=O)C2=O)N(CCC2CCCCC2)C1=O`?
aDG glyco act: 0.2; TROY NFkB inh: 77.4*; LGR2 antag: 4.7; TWEAK Fn14 block: 26.9

How did COc1ccc(-c2ocnc2C(=O)NCc2nn(-c3ccccc3)nc2C)cc1 do in these assays?
aDG glyco act: 0.9; TROY NFkB inh: 39.4; HSP90 inh: -0.3; EBV LMP1 NFkB: 22.9; LGR2 antag: 17.6; TWEAK Fn14 block: 50.3*

How did C[C@H](CO)N1C[C@H](C)[C@@H](CN(C)Cc2ccc(Oc3ccccc3)cc2)Oc2c(NC(=O)Nc3ccc(C(F)(F)F)cc3)cccc2C1=O do in these assays?
LGR2 antag: -2.6

What do the screens show for `Oc1ccc(-c2cnns2)c(O)c1`?
aDG glyco act: 0.1; TROY NFkB inh: -22.9; HSP90 inh: -2.4; EBV LMP1 NFkB: -2.8; LGR2 antag: 25.6; TWEAK Fn14 block: 63.0*

What do the screens show for `Cc1ccc(NCCN(C)C)c2c(=O)c3cc(O)ccc3sc12`?
aDG glyco act: -0.3; TROY NFkB inh: -75.6; EBV LMP1 NFkB: 44.5*; LGR2 antag: -4.3; TWEAK Fn14 block: -116.4

How did C[C@H](CO)N1C[C@H](C)[C@H](CN(C)C(=O)NC2CCCCC2)Oc2ccc(NC(=O)C3CCCCC3)cc2CC1=O do in these assays?
LGR2 antag: 7.7

What do the screens show for `Cc1cccc(/C(N)=N/OC(=O)Cc2cccc3ccccc23)c1`?
aDG glyco act: 0.3; TROY NFkB inh: -42.3; HSP90 inh: -4.4; EBV LMP1 NFkB: -0.3; LGR2 antag: -16.0; TWEAK Fn14 block: -26.6

What do the screens show for `COc1ccccc1C(=O)N1C[C@@H]2[C@H](c3ccccc31)[C@H](CO)N2C(=O)C1CCCCC1`?
LGR2 antag: 2.3

What do the screens show for `CCCC#Cc1ccc([C@H]2[C@H]3CN(C(=O)c4ccc5c(c4)OCO5)CCCCN3[C@H]2CO)cc1`?
LGR2 antag: 5.3

Results for COc1ccc(-c2cc(C(=O)N(C)Cc3cccc(OC)c3OC)c3ccccc3n2)cc1OC ?
aDG glyco act: -0.3; TROY NFkB inh: -1.4; HSP90 inh: -1.2; EBV LMP1 NFkB: 8.6; LGR2 antag: -7.2; TWEAK Fn14 block: 6.7

Compound activity from PubChem.
